Source: PubChem (several laboratories)
BoNT-A LC inh2 = BoNT/A light chain protease inhibitors, primary screen, biochemical, flow cytometry, MLPCN library; AID 588499, 2011; inhibition, % at 10 µM; 360,000 compounds, 0.17% hits; multiplex microsphere protease substrate cleavage; note: plate controls were buffer without enzyme for full effect and enzyme alone for no effect
Vc quorum ag = inducers of Vibrio cholerae quorum light production without autoinducers, primary screen, BH1578 luxS cqsA deficient, single point. V. cholerae BH1578 lux reporter, luminescence, 6 h. activation, % at 18.7 µM. 350,000 compounds, 0.16% hits. AID 588436, 2011; in the data active = activation mostly above about 9.7%, no sharp cut-off; inconclusive = no clear call, values can overlap the other calls; inactive = mostly below about 3.7%
BoNT F protease = BoNT/F light chain protease inhibitors, primary screen, biochemical, flow cytometry, MLPCN library; Botulinum neurotoxin type F light chain protease (Clostridium botulinum); Multiplex microsphere protease cleavage assay; inhibition, % at 10 µM; 360,000 compounds, 0.22% hits; in the data active = inhibition above about 35%, passing the limit was not always enough; inconclusive = no clear call, values can overlap the other calls; note: plate controls were buffer without enzyme for full effect and enzyme alone for no effect
MazF activator = activators of E. coli MazEF toxin-antitoxin RNase, primary screen, biochemical, fluorescence, uHTS. FAM/BHQ RNA-DNA oligo cleavage fluorescence, 5 h. AID 504720, 2011. 350,000 compounds, 0.32% hits. Endoribonuclease toxin MazF (Escherichia coli (strain K12)), P0AE70. activation, % at 20 µM; in the data active = activation above about 50%
Target sequence (P0AE70 whole entry, looked up): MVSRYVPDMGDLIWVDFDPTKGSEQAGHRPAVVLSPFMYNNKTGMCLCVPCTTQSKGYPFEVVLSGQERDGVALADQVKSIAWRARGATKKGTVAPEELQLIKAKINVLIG
Anthrax LF prot = Bacillus anthracis LF protease inhibitors, primary screen, biochemical, multiplex microsphere, MLPCN library; inhibition, % at 10 µM; Lethal factor (Bacillus anthracis), P15917; 360,000 compounds, 0.12% hits; multiplex microsphere protease cleavage assay; note: plate controls were buffer without enzyme for full effect and enzyme alone for no effect
Autofluor counter = counter-screen for toxin protease inhibitors: compound fluorescence | compound autofluorescence counterscreen, microsphere flow cytometry; stronger effect = higher value | 360,000 compounds, 3.1% hits | AID 624483 | fluorescence intensity (test concentration not listed); in the data active = fluorescence intensity above about 16000; inconclusive = no clear call, values can overlap the other calls
Numbers without * were called inactive; i = inactive; ? = inconclusive; · = not tested or not shown. Sampled rows, rich in hits. Any-hit rate of the full collection: about 3.9%. Cut-off read from the data, not from the text of the source, unless noted: active = inhibition above about 30%; inconclusive = no clear call, values can overlap the other calls; inactive = below that.

SMILES | BoNT-A LC inh2 | Vc quorum ag | BoNT F protease | MazF activator | Anthrax LF prot | Autofluor counter
O=C(Nc1ccc(Cl)c(C(F)(F)F)c1)C1CCCN(S(=O)(=O)c2cnc[nH]2)C1 (centres undefined) | -1.4 | i | -3.9 | -0.9 | -2.6 | 20180*
CC(C)NC(=O)C1(c2ccccc2)CC1(Cl)Cl (centres undefined) | -0.1 | i | -1.1 | -7.7 | 1.1 | 2494
COc1ccc(C(=O)OCC(=O)c2cc(OC)ccc2OC)c(OC)c1 | -0.3 | -0.5 | -7.2 | -0.9 | 0.6 | 2846
COc1cccc(OCC(O)CNC2CCCC2)c1 (centres undefined) | · | -0.2 | · | -6.0 | · | ·
COc1ccc(C(O)P(=O)(OC2CCCCC2)c2ccc(N(C)C)cc2)cc1OC (centres undefined) | 0.3 | 3.5 | -1.3 | -1.3 | -1.2 | 22879*
COc1ccc(Cc2c(-c3ccccc3)nc3cc(C)c(Br)c(C)n23)c(C)c1 | -0.3 | · | -13.3 | · | 0.5 | 6172
O=P(OC1CCCCC1)(OC1CCCCC1)C(O)c1ccc(Cl)cc1Cl (centres undefined) | 1.1 | · | -1.9 | 21.2 | -7.2 | 9572
CN1C(=O)c2ccc(C(=O)NCc3ccc4c(c3)OCO4)cc2C1=O | -1.1 | -0.3 | -7.3 | 4.8 | -0.3 | 2107
COC(=O)C1=CN(C)C=C(C(=O)OC)C1c1ccc(O)c(OC)c1 | ? | 1.2 | -6.3 | 1.0 | -5.7 | 23196*
CCOC(=O)C/C(N)=N/N(C)c1ncc(C(F)(F)F)cc1Cl | 0.3 | -0.2 | 2.8 | 1.7 | 1.0 | 4509
CCc1cc(C(=O)OC)c(NC(=O)CCC(=O)O)s1 | 0.8 | -0.2 | 0.0 | -1.9 | 0.7 | 21823*
O=C(CSc1nnc(-c2ccccc2)o1)N1CCc2ccccc2C1 | -0.1 | i | -5.2 | 0.5 | 0.9 | 9441
COc1ccc(NC(=O)CSc2nnc(-c3ccccc3)n2N)cc1 | 0.4 | -0.3 | -0.9 | -7.2 | -4.1 | 3565
Cc1ccc2nc3c(cc(C(=O)NCC4CCCO4)c(=N)n3CC3CCCO3)c(=O)n2c1 (centres undefined) | 0.7 | -0.1 | 1.9 | 2.0 | 32.9* | 3882
CCCNC(=O)c1cc(SC)ccc1Cl | 7.5 | i | 6.8 | 7.4 | -9.1 | 20823*
CCOC(=O)c1cccnc1SC(CC)C(=O)NCc1ccco1 (centres undefined) | -1.3 | -0.2 | -2.0 | 3.0 | -0.1 | 24254*
CN(C)c1ccc(/C=N/NC(=O)c2ccc(-n3cnnn3)cc2)cc1 | -2.4 | -0.3 | 13.3 | 6.5 | -0.8 | 5920
COc1ccc(C(=O)Nc2ccc3nc(C)c(C)nc3c2)cc1 | -0.5 | i | 6.2 | 14.9 | 10.9 | 3841
Cn1nc(C(F)(F)F)c(/C=N/OC(=O)c2ccccc2)c1SCc1ccc(Cl)cc1 | -1.2 | i | -0.7 | -6.9 | -2.4 | 21079*
CCOC(=O)CSc1nc2sc3c(c2c(=O)n1-c1ccccc1)CCN(C(C)C)C3 | 55.6* | i | 4.5 | -12.5 | 6.0 | 5608
CCOc1ccc(N2C(=O)CC(C(C)c3ccccc3)C2=O)cc1 (centres undefined) | 1.1 | -0.2 | ? | 7.1 | 9.8 | 3759
c1ccc2c(c1)Sc1cnccc1N2CC1CO1 (centres undefined) | 1.4 | 3.3 | -6.1 | 6.9 | -0.6 | 3919
O=C(OCC(=O)N1CCN(c2ccccc2)CC1)c1cccc(Cl)c1 | ? | i | -3.6 | -2.3 | -5.0 | 23047*
COC(=O)c1ccc(-c2ccc(/C=N/NC(=O)Cc3nnc(N)s3)o2)cc1 | ? | -0.4 | ? | 11.9 | -2.4 | 4074
COc1ccc(C2=NOC(C(=O)Nc3ccc(C)cc3)C2)cc1OC (centres undefined) | 1.9 | -0.2 | 3.2 | 1.4 | 2.6 | 21677*
SMILES | BoNT-A LC inh2 | Vc quorum ag | BoNT F protease | MazF activator | Anthrax LF prot | Autofluor counter
CCOc1ccc(N2CC(C(=O)N3CCN(C(=O)c4ccco4)CC3)CC2=O)cc1 (centres undefined) | -2.2 | -0.2 | 9.6 | -34.8 | -1.7 | 3620
Cc1cccc2[nH]c(CN(C)Cc3nc(CC4CC4)no3)nc12 | -0.6 | -0.3 | -5.1 | 2.1 | -7.2 | 4942
C=CCNc1ncnc2c1ncn2[C@H]1CN(CCOC)C[C@@H](CO)O1 | -0.2 | i | 1.8 | · | -1.3 | 3384
COc1ccc(Nc2cc(C)nc(N)n2)cc1 | 1.8 | -0.7 | ? | 9.4 | 1.5 | 4666
CCOc1cc(C(=O)OCC(=O)Nc2cc(C)on2)cc(OCC)c1OCC | -5.3 | i | -6.2 | -1.6 | 2.7 | 22120*
C(=N\Nc1nc(N2CCOCC2)nc(N2CCOCC2)n1)/c1ccncc1 | -1.1 | i | -7.6 | 8.3 | -2.4 | 2490
C=CCOc1c(OC)cc(Cl)cc1C1NC(=O)NC(C)=C1C(C)=O (centres undefined) | -0.5 | i | -28.9 | 10.2 | 0.7 | 4439
O=C(NCCc1ccccc1C(F)(F)F)c1cc(COc2ccccc2)on1 | -0.8 | -0.3 | -3.7 | 2.0 | 5.3 | 4210
COc1ccc(/C=C/C(=O)c2ccc(Cl)s2)cc1O | 0.8 | · | -2.0 | 3.5 | -5.0 | 9061
COc1ccc(CNC(=O)CN(Cc2ccccc2)S(=O)(=O)c2ccc(Cl)cc2)cc1 | -1.4 | -0.2 | -2.8 | -5.8 | -0.9 | 22889*
Cc1cc(C(=O)CSc2nnc(-c3ccc(Cl)cc3)n2C)c(C)n1CC1CCCO1 (centres undefined) | -0.6 | 1.8 | -6.0 | 0.8 | 0.2 | 22941*
O=C1C2CC=CCC2C(=O)N1c1ncn[nH]1 (centres undefined) | -0.5 | -1.8 | 2.4 | 4.8 | -2.8 | 16218*
COc1ccc(C(=O)N2CCCC(Nc3ccc(F)cc3)C2)c(OC)c1 (centres undefined) | -0.5 | i | 4.4 | 9.9 | 3.5 | 6487
CC(=O)Nc1nc(S(=O)(=O)c2ccc(C)cc2)c(Cl)s1 | -2.6 | -1.6 | -21.5 | -1.5 | -7.1 | 3735
CC(=O)NC(C)C(c1cccs1)N1CCN(c2ccccc2)CC1 (centres undefined) | ? | i | 0.8 | 4.2 | -1.7 | 16460*
Cc1c(C(=O)NCc2ccc3c(c2)OCCO3)sc(=O)n1Cc1ccccc1C(F)(F)F | 0.3 | -0.1 | -1.2 | · | -6.0 | 5650
Cc1ccc(C(=O)Nn2c(O)c(C=C3N=c4ccccc4=N3)sc2=S)cc1 | 77.5* | i | 64.2* | -3.5 | 69.0* | 6339
CNC(=O)C1=NCCCc2cc(OC)c(OC)cc21 | ? | i | -1.2 | 1.0 | -0.2 | 20275*
COc1cccc(NC(=O)COc2cccc3c2CCNC3=O)c1 | -23.8 | i | -30.3 | 7.6 | -3.7 | ?
